Assay results as given in PubChem BioAssay (NCATS).
Results filed as inconclusive are left out. The source made the active and inactive calls. Calls follow the shape of the dose curve; as a rule, active = well fitted curve in the direction sought with a large enough effect; inconclusive = small, poorly fitted or top-dose-only effect, or another doubt; inactive = no such curve, though single readings can be large; an effect the other way counts as inactive or inconclusive.

Assay: Quantitative highthroughput screen to assess conditional lethalithy of P12 Ichikawa cells grown in RPMI1640 with untreated serum (RPMI+s) (AID 1963881);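 as to viability: 100% = DMSO wells and 0% = empty wells without cells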
Settings: ATP luminescence, 48 h; Potency: viability; series mostly up to 45.8 µM; viability: at the top concentration
In short: (§1)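 Each medium arm—HPLM with 10% dialyzed FBS, or RPMI1640 with 5 mM glucose and 10% untreated or dialyzed FBS—was screened against an 11-point, 3-fold compound titration for 48 h at 37 °C, with CellTiter-Glo luminescence as endpoint.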
Also: nearly all actives have a fitted effect of over 35% in size.
Potency is read from the fitted curve at half-maximal effect.

Compound | viability | Potency
CC(O)=C(C#N)C(=O)Nc1ccc(C(F)(F)F)cc1 | 86.1% (inactive) | –
CN(C(Cc1ccc(OS(=O)(=O)c2cccc3cnccc23)cc1)C(=O)N1CCN(c2ccccc2)CC1)S(=O)(=O)c1cccc2cnccc12 (stereo unspecified) | – | 14.8 µM (active)
CCC[C@@H](NC(=O)[C@@H]1[C@H]2CCC[C@@H]2CN1C(=O)[C@@H](NC(=O)[C@@H](NC(=O)c1cnccn1)C1CCCCC1)C(C)(C)C)C(=O)C(=O)NC1CC1 | 95.1% (inactive) | –
CN(C)CC=CC(=O)Nc1cc2c(Nc3ccc(F)c(Cl)c3)ncnc2cc1O[C@H]1CCOC1 | – | 1.87 µM (active)
C[C@H]1C[C@H]2[C@@H]3CCC4=CC(=O)C=C[C@]4(C)[C@@H]3C(=O)C[C@]2(C)[C@@]1(O)C(=O)CO | 92.5% (inactive) | –
C[C@H]1Oc2cc(cnc2N)-c2c(nn(C)c2C#N)CN(C)C(=O)c2ccc(F)cc21 | 97.2% (inactive) | –
CCc1cnn2c(NCc3ccc[n+]([O-])c3)cc(N3CCCC[C@@H]3CCO)nc12 | – | 0.118 µM (active)
O=C(O)[C@H](Cc1c[nH]c2ccccc12)N1C(=O)c2ccccc2C1=O | 97.3% [at 92.2 µM] (inactive) | –
CC(C(C)N1CC(=O)NC(=O)C1)N1CC(=O)NC(=O)C1 (stereo unspecified) | – | 1.66 µM (active)
O=C(O)c1ccc(Nc2ncc3c(n2)-c2ccc(Cl)cc2C(c2c(F)cccc2F)=NC3)cc1 | – | 0.935 µM (active)
O=c1oc2cc(O)ccc2s1 | 95.7% (inactive) | –
NC1CCC(Nc2nc(Nc3ccc(C(=O)N4CCCCC4)cc3)c3ncn(-c4cccc(F)c4)c3n2)CC1 (stereo unspecified) | 97.9% (inactive) | –
COc1cc(C)c(C=CC(C)=CC=CC(C)=CC(=O)O)c(C)c1C | 94.9% (inactive) | –
C=C1C(=CC=C2CCC[C@]3(C)[C@@H]([C@H](C)C=C[C@H](C)C(C)C)CC[C@@H]23)C[C@@H](O)C[C@@H]1O | – | 9.35 µM (active)
C=CCc1cccc(C=NNC(=O)CN2CCN(Cc3ccccc3)CC2)c1O | – | 14.8 µM (active)
C[C@H](NC(=O)C(C#N)=Cc1cccc(Br)n1)c1ccccc1 | – | 2.35 µM (active)
O=C(Nc1c(Cl)cncc1Cl)c1ccc(OC(F)F)c(OCC2CC2)c1 | 98.2% (inactive) | –
Cc1c(O)cccc1C(=O)N[C@@H](CSc1ccccc1)[C@H](O)CN1C[C@H]2CCCC[C@@H]2C[C@@H]1C(=O)NC(C)(C)C | 96.9% (inactive) | –
O=C1NC(=O)C(=Cc2ccc(-c3ccc(F)cc3O)o2)S1 | – | 6.62 µM (active)
O=C(OCC#CCSc1nnc(-c2cccc3ccccc23)o1)c1cc2ccccc2s1 | 98% (inactive) | –
NC(=O)NN=Cc1ccc([N+](=O)[O-])o1 | 104% (inactive) | –
C[C@@H]1[C@H](O)[C@@H](C)C=CC=CC=CC=CC=CC=CC=C[C@H](O[C@@H]2O[C@H](C)[C@H](O)[C@H](N)[C@@H]2O)C[C@@H]2O[C@](O)(C[C@@H](O)C[C@@H](O)[C@H](O)CC[C@@H](O)C[C@@H](O)CC(=O)O[C@H]1C)C[C@H](O)[C@@H]2C(=O)O | 98.5% (inactive) | –
N=C1SC(=Cc2ccc(-c3ccc4c(c3)C(=O)NC4=O)o2)C(=O)N1c1ccc(Br)cc1 | 91.9% (inactive) | –
Cc1nc(NC(=O)N2CCC[C@@H]2C(N)=O)sc1-c1csc(C(C)(C)C)n1 | – | 1.66 µM (active)
CCCCCOC(=O)Nc1nc(=O)n([C@@H]2O[C@H](C)[C@@H](O)C2O)cc1F (stereo partly specified) | 93.8% (inactive) | –
CC(=O)OCC(=O)[C@@]1(O)CC[C@H]2[C@@H]3CCC4=CC(=O)CC[C@]4(C)[C@@H]3C(=O)C[C@@]21C | 104% (inactive) | –
CCC(C)(C)c1ccc(CC(C)CN2C[C@@H](C)O[C@@H](C)C2)cc1 (stereo partly specified) | 96.2% (inactive) | –

Assay: Quantitative highthroughput screen to assess conditional lethalithy of SEM cells grown in Human Plasma-Like Medium with dialyzed fetal bovine serum (HPLM+ds) (AID 1963882)
Settings: SEM B-ALL cells in HPLM+ds, CellTiter-Glo viability, 48 h; series mostly up to 45.8 µM; viability: at the top concentration
In short: as §1

Compound | viability | Potency
CCC[C@@H](NC(=O)[C@@H]1[C@H]2CCC[C@@H]2CN1C(=O)[C@@H](NC(=O)[C@@H](NC(=O)c1cnccn1)C1CCCCC1)C(C)(C)C)C(=O)C(=O)NC1CC1 | 93.5% (inactive) | –
CN(C)CC=CC(=O)Nc1cc2c(Nc3ccc(F)c(Cl)c3)ncnc2cc1O[C@H]1CCOC1 | – | 1.05 µM (active)
CCc1cnn2c(NCc3ccc[n+]([O-])c3)cc(N3CCCC[C@@H]3CCO)nc12 | – | 0.0743 µM (active)
O=C(O)[C@H](Cc1c[nH]c2ccccc12)N1C(=O)c2ccccc2C1=O | 81.9% [at 92.2 µM] (inactive) | –
CC(Cc1ccc(O)c(O)c1)(NN)C(=O)O (stereo unspecified) | 74.7% (inactive) | –
NC1CCC(Nc2nc(Nc3ccc(C(=O)N4CCCCC4)cc3)c3ncn(-c4cccc(F)c4)c3n2)CC1 (stereo unspecified) | 107% (inactive) | –
COc1cc(C)c(C=CC(C)=CC=CC(C)=CC(=O)O)c(C)c1C | 95% (inactive) | –
C=CCc1cccc(C=NNC(=O)CN2CCN(Cc3ccccc3)CC2)c1O | – | 10.5 µM (active)
C[C@H](NC(=O)C(C#N)=Cc1cccc(Br)n1)c1ccccc1 | – | 1.32 µM (active)
Nc1nc2ccc(OC(F)(F)F)cc2s1 | 71% (inactive) | –
O=C(Nc1c(Cl)cncc1Cl)c1ccc(OC(F)F)c(OCC2CC2)c1 | 104% (inactive) | –
Cc1c(O)cccc1C(=O)N[C@@H](CSc1ccccc1)[C@H](O)CN1C[C@H]2CCCC[C@@H]2C[C@@H]1C(=O)NC(C)(C)C | 85.2% (inactive) | –
O=C1NC(=O)C(=Cc2ccc(-c3ccc(F)cc3O)o2)S1 | 87.7% (inactive) | –
O=c1[nH]c(=O)n([C@H]2C[C@@H](O)[C@@H](CO)O2)cc1I | – | 7.43 µM (active)
O=C1Nc2ccc(Cl)cc2C(C#CC2CC2)(C(F)(F)F)O1 (stereo unspecified) | 100% (inactive) | –
O=C(OCC#CCSc1nnc(-c2cccc3ccccc23)o1)c1cc2ccccc2s1 | 102% (inactive) | –
NC(=O)NN=Cc1ccc([N+](=O)[O-])o1 | 89.2% (inactive) | –
C[C@@H]1[C@H](O)[C@@H](C)C=CC=CC=CC=CC=CC=CC=C[C@H](O[C@@H]2O[C@H](C)[C@H](O)[C@H](N)[C@@H]2O)C[C@@H]2O[C@](O)(C[C@@H](O)C[C@@H](O)[C@H](O)CC[C@@H](O)C[C@@H](O)CC(=O)O[C@H]1C)C[C@H](O)[C@@H]2C(=O)O | 108% (inactive) | –
C=CCNc1c(O)cc2c(O)c1C[C@@H](C)C[C@H](OC)[C@@H](O)[C@@H](C)C=C(C)[C@H](OC(N)=O)[C@@H](OC)C=CC=C(C)C(=O)N2 | – | 1.66 µM (active)
CC=CC(=O)N(CC)c1ccccc1C | 88.1% (inactive) | –
Cc1nc(NC(=O)N2CCC[C@@H]2C(N)=O)sc1-c1csc(C(C)(C)C)n1 | – | 1.05 µM (active)
CCCCCOC(=O)Nc1nc(=O)n([C@@H]2O[C@H](C)[C@@H](O)C2O)cc1F (stereo partly specified) | 105% (inactive) | –
CC(=O)OCC(=O)[C@@]1(O)CC[C@H]2[C@@H]3CCC4=CC(=O)CC[C@]4(C)[C@@H]3C(=O)C[C@@]21C | 98.6% (inactive) | –
CCC(C)(C)c1ccc(CC(C)CN2C[C@@H](C)O[C@@H](C)C2)cc1 (stereo partly specified) | 94.4% (inactive) | –
